LGR2 antag: inhibitors of bursicon-induced LGR2 CRE-luciferase signal, primary screen, cell-based, HEK293, CRE-luciferase reporter, bursicon stimulation; Drosophila bursicon receptor LGR2 (rickets); AID 720647, 2013; inhibition, % at 9.99 µM; 380,000 compounds, 0.35% hits; bursicon-stimulated, 4 h;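 active means drop in luminescence signal, shown as inhibition above about 50% in the replicate tests, limit read from the data, passing the limit was not always enough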;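 further: agonist challenge used bursicon conditioned medium at about half maximal strength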
HSP90 inh: HSP90 inhibitors, primary screen, cell lysate, luminescence; 290,000 compounds, 0.91% hits; Heat shock protein HSP 90 (rabbit reticulocyte lysate; luciferase refolding); Rabbit reticulocyte lysate, luciferase refolding luminescence, 3 h; AID 1789, 2009; inhibition, % at 5.6 µM;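 active means inhibition above the screen-wide mean plus 3 SD, computed separately per campaign, cut at about 16% in these data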;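 further: inhibitors lower the luminescence because luciferase stays unfolded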
KKLEB tox: cytotoxicity in KKLEB CF airway cells, primary screen, cytotoxicity control for CF NF-kB inhibitor project, cell-based, uHTS, fluorescence assay plates; KKLEB CF airway cells viability, ATPlite luminescence, overnight; stronger effect = lower value; cells stimulated with P. aeruginosa culture filtrate; activity change (cytotoxicity), % at 5 µM; 360,000 compounds, 0.36% hits; AID 602141, 2011;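 active means corrected activity change at or below -50% at 5 µM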
Mdm2 MdmX PPI: inhibitors of human Mdm2-MdmX association, primary screen, cell-based, luminescence, split luciferase, SaOS-2, uHTS; Protein Mdm4 (Homo sapiens) + E3 ubiquitin-protein ligase Mdm2 (Homo sapiens), …; SaOS-2 split-luciferase Mdm2/MdmX complementation; inhibition, % at 8 µM; 330,000 compounds, 3% hits; AID 485346, 2010;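 active means inhibition of at least 50% at 8 µM in the primary screen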
CF NFkB block: inhibitors of PAF-induced NF-kB signaling, primary screen, cell-based, GFP fluorescence, uHTS. inhibition, % at 5 µM. 360,000 compounds, 0.86% hits. AID 588850, 2011. KKLEB NF-kB-GFP reporter, GFP fluorescence overnight;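 active means at least 50% inhibition at 5 µM, scaled per plate between neutral and stimulator controls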;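 further: PAF is a Pseudomonas aeruginosa culture filtrate used as stimulus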
Peg3 promoter: Peg3 promoter-driven luciferase inhibitors, primary screen, cell-based, HeLa, luciferase luminescence; inhibition, % at 20 µM; AID 588405, 2011; 360,000 compounds, 1.7% hits; HeLa PEG-Prom luciferase reporter, overnight;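 active means inhibition of at least 50% at 20 µM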
Mdm2-MdmX conf: Mdm2-MdmX complex disruptors, retested hits, confirmation, luminescence, single concentration | shares compounds with Mdm2 MdmX PPI | Mdm2-MdmX binding, luminescent assay | inhibition, % at 8 µM | 10,000 compounds, 55% hits | AID 489028, 2010; in the data active means inhibition above about 40%
Full FLuc ctr: full-length luciferase signal inhibition, confirmation, counter-screen for Mdm2/MdmX interaction inhibitor project, cell-based, single concentration, SaOS-2 | SaOS-2 full-length luciferase counterscreen, luminescence | 6,200 compounds, 77% hits | shares compounds with Mdm2 MdmX PPI | inhibition, % at 8 µM;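 active means mean inhibition at 8 µM reaching about 37%, which flags the compound as non-specific, limit read from the data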;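 further: p53-null SaOS-2 cells with luciferase driven by a doxycycline-inducible promoter; compound on cells about two nights before reading with doxycycline added after day one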
Hits are given with their value; – = inactive; · = no result shown. Hits are enriched below; roughly 3.6% of the tested compounds scored in any of these assays.

SMILES	LGR2 antag	HSP90 inh	KKLEB tox	Mdm2 MdmX PPI	CF NFkB block	Peg3 promoter	Mdm2-MdmX conf	Full FLuc ctr
COc1ccccc1N1CCN(C(=O)COc2ccc(Cl)cc2Br)CC1	·	–	–	57	–	–	–	60
CCN1CCN(c2c(Cl)cccc2NC(=O)c2ccc([N+](=O)[O-])o2)CC1	–	–	–	55	–	52	–	·
Cc1nnc2n(-c3ccccc3)c(=O)c3c4c(sc3n12)COC(C)(C)C4	–	–	–	–	–	–	·	·
COc1ccc2c3c(n(C)c2c1)[C@@H](CO)N(C(=O)c1ccc(F)cc1)CC31CN(C)C1	–	·	·	·	·	·	·	·
Cc1ccc(NC(=S)NC(=O)c2ccc(F)cc2)cc1S(=O)(=O)Nc1cccc(Cl)c1	–	–	–	67.4	–	–	54.0	107.5
COc1ccc(-c2cc(C(=O)Nc3ccccc3O)c3ccccc3n2)cc1OC	–	–	–	52.1	–	–	51.9	106.9
Cc1ccccc1Nc1c(-c2ccncc2)nc2ccc(Cl)cn12	–	–	–	75.1	–	–	49.0	71.0
Cc1ccccc1NC(=O)CSc1nc2ncc(Cl)cc2[nH]1	–	–	–	–	–	–	·	·
Cc1noc(C)c1NC(=O)Nc1ccc2c(c1)C(=O)N([C@H](C)CO)C[C@@H](C)[C@H](CN(C)S(=O)(=O)c1ccc(Cl)cc1)OCCCC[C@@H](C)O2	–	·	·	·	·	·	·	·
COc1ccccc1N=C1SC(C(=O)Nc2cccc(Cl)c2Cl)C(N)=C1C(N)=O (stereo not drawn)	–	–	–	56	–	–	52	67
C[C@@H]1CN([C@@H](C)CO)S(=O)(=O)c2ccc(Br)cc2O[C@@H]1CN(C)C	–	·	·	·	·	·	·	·
Fc1ccc(/C=C2\CCCC3=C2NC(=S)NC3c2ccc(F)cc2)cc1 (stereo not drawn)	·	–	·	·	·	·	·	·
COc1cc(-c2noc(C)c2C#Cc2ccsc2)cc(OC)c1OC	–	–	–	64.7	–	–	68.0	77.8
COc1ccc(S(=O)(=O)N(C)C[C@@H]2Oc3c(NC(=O)Nc4c(C)noc4C)cccc3C(=O)N([C@H](C)CO)C[C@H]2C)cc1	–	·	·	·	·	·	·	·
COCCNC(=S)NCc1ccc2[nH]c3c(c2c1)CCCC3	–	–	–	–	–	–	·	·
COc1ccccc1/C=C/C(=O)c1ccc(NC(C)=O)cc1	–	–	–	62.7	–	–	52.0	58.7
O=C(Nc1ncc(Cc2ccc(SC(F)F)cc2)s1)c1ccc(OC(F)F)cc1	·	–	–	62	–	–	64	96
CCCNC(=O)Nc1ccc2c(c1)OC[C@H](C)N(S(C)(=O)=O)C[C@@H](C)[C@H](OC)CN(C)C2=O	–	·	·	·	·	·	·	·
COc1ccc2cc3cc(C(=O)Nc4ccccc4N4CCN(C)CC4)oc3nc2c1	·	–	–	100.6	–	114.9	–	·
Cn1nc(C(=O)Nc2cccc(S(=O)(=O)N3CCCCC3)c2)c2ccccc2c1=O	–	·	–	63	–	–	53	83
CCN(CC)CCNC(=O)c1ccc2c(c1NCCO)C(=O)c1ccccc1C2=O	·	–	-51.7	91.1	76.7	111.1	83.7	–
O=[N+]([O-])c1ccccc1/C=C/C=N/Nc1ccc(S(=O)(=O)Nc2ccc(Cl)cc2)cc1[N+](=O)[O-]	–	–	–	56.2	–	–	–	·
Cn1nc(C(F)(F)F)c(C#N)c1N1CCN(c2ccccc2)CC1	–	–	–	–	–	–	·	·
COc1ccc(NC(=O)N(C)C[C@@H]2OCCCC[C@@H](C)Oc3ccc(NC(=O)NC(C)C)cc3C(=O)N([C@@H](C)CO)C[C@H]2C)cc1	–	·	·	·	·	·	·	·
Cc1ccc(S(=O)(=O)N(C)C[C@@H]2OCCCC[C@@H](C)Oc3ccc(NC(=O)Nc4ccccc4)cc3C(=O)N([C@H](C)CO)C[C@H]2C)cc1	–	·	·	·	·	·	·	·
SMILES	LGR2 antag	HSP90 inh	KKLEB tox	Mdm2 MdmX PPI	CF NFkB block	Peg3 promoter	Mdm2-MdmX conf	Full FLuc ctr
COc1cc(Br)cc(/C=C/c2ccc3cccc(O)c3n2)c1OC	–	–	–	65	–	–	–	·
CCCC#Cc1cnc2c(c1)C(=O)N([C@@H](C)CO)C[C@H](C)[C@@H](CN(C)C(=O)C1CCCCC1)O2	–	·	·	·	·	·	·	·
O=C(Nc1ccc(F)c(Cl)c1)C1CCN(c2ncnc3c2nc2n3CCCCC2)CC1	–	–	–	–	–	–	·	·
Cc1cc2cccc(C)c2nc1SCC(=O)NNC(=O)c1ccco1	–	–	–	–	–	–	·	·
O=C(c1ccccn1)N1C[C@H]2[C@@H](c3ccccc31)[C@@H](CO)N2C(=O)Nc1ccccc1F	–	·	·	·	·	·	·	·
C[C@H]1CN([C@@H](C)CO)C(=O)c2cc(C#CC3CC3)cnc2O[C@H]1CN(C)Cc1ccccn1	–	·	·	·	·	·	·	·
O=C(C[C@H]1C=C[C@H](NC(=O)Nc2cc(F)ccc2F)[C@@H](CO)O1)Nc1ccccc1	–	·	·	·	·	·	·	·
CCCCCCc1cc2cc(C(=O)NC)c(=N)oc2cc1O	·	–	–	–	–	–	·	·
O=C(CSc1nc2c(sc3ccccc32)c(=O)n1CCCN1CCOCC1)NC1CCCC1	·	–	–	–	–	–	·	·
C=CC(=O)Nc1cccc(Oc2cc(Cl)nc3[nH]ccc23)c1	–	·	–	80	–	–	72	42
COc1cccc(N=Nc2ccc(O)c3ncccc23)c1	–	–	-81	82	100	–	92	–
CNC[C@H](Cc1ccccc1)NC[C@@H](Cc1cccc2ccccc12)NCCc1ccc(C)cc1	–	–	-50	100	–	97	86	51
CN(C)S(=O)(=O)c1ccc(Cl)c(C(=O)Nc2nc3ccccc3[nH]2)c1	–	–	–	–	–	–	·	·
O=C(N/N=C\c1c(O)ccc2ccccc12)c1ccc(O)cc1	–	–	–	68	–	–	52	–
COc1ccccc1NC(=O)c1cc2c(CO)cnc(C)c2oc1=Nc1cccc(C(N)=O)c1	–	–	–	78.8	–	–	40.8	90.5
O=S(=O)(N=C1C=CC(=NS(=O)(=O)c2ccccc2)c2ccccc21)c1ccccc1	–	·	–	·	–	–	·	·
CCC(C)[C@H](NC(=O)N1CC(=O)Nc2ccccc21)C(=O)Nc1ccccc1C (stereo partly drawn)	–	–	–	67	–	–	64	39

High-throughput results: PubChem BioAssay, several laboratories
